Common to all, as to experiment: universal protein binding microarray (PBM); transcription factors of Arabidopsis thaliana; high values mean tight binding
The target in one assay is T1, GST-ANAC092(1-176) (Arabidopsis thaliana, UniProt Q9FKA0 1-176).
T1 sequence: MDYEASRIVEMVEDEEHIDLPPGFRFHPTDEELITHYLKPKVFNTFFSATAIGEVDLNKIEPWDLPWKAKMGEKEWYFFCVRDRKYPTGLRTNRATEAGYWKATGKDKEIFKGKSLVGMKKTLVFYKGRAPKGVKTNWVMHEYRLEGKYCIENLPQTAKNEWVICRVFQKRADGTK
Particulars: protein: recombinant; tags: GST; chain copies: 2; dsDNA, one strand shown. The method, boiled down: (§1)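 Binding is expressed as the normalised enrichment score (E-score). Proteins carrying a GST tag, whether NAC-domain, full-length or DNA-binding-domain forms, were induced in cells, and zinc acetate was added for zinc-finger proteins. After purification on glutathione–Sepharose 4B and quantification by A280 or anti-GST western blot, each was applied in duplicate at 200 to 500 nM final to custom all-10-mer Agilent 4 × 180K arrays made double-stranded by primer extension. Gapped and ungapped 8-mers were scored.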

The target in another assay is T2, GST-ANAC019 NAC domain (Arabidopsis thaliana, UniProt Q9C932 14-162).
T2 sequence: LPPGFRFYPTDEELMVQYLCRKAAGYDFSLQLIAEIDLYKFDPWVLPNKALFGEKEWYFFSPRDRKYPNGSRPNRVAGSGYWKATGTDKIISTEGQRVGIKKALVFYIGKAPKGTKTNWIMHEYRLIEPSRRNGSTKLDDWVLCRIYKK
The conditions noted are these: protein: recombinant; tags: GST; chain copies: 2; dsDNA, one strand shown. The procedure, abridged: as §1

The next assay has as its target T3, GST-ANAC055(1-171) (Arabidopsis thaliana, UniProt Q9LDY8 1-171).
T3 sequence: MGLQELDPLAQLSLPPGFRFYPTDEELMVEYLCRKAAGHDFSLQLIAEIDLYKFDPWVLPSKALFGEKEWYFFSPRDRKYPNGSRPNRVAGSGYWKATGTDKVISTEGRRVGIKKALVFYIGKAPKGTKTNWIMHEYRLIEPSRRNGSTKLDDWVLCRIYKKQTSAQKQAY
The conditions noted are these: protein: recombinant; tags: GST; chain copies: 2; dsDNA, one strand shown. The method, boiled down:
as §1

Another assay addresses T4, GST-ATAF1 NAC domain (Arabidopsis thaliana, UniProt Q39013 7-158).
T4 sequence: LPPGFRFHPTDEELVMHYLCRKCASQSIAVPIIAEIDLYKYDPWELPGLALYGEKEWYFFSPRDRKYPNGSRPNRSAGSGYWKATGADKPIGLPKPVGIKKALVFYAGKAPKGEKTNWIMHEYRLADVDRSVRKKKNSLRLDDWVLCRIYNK
Particulars: protein: recombinant; tags: GST; chain copies: 2; dsDNA, one strand shown. The procedure, abridged: as §1

In assay [1] the target is T5, GST-ANAC092(1-285) full length (Arabidopsis thaliana, UniProt Q9FKA0 1-285).
T5 sequence: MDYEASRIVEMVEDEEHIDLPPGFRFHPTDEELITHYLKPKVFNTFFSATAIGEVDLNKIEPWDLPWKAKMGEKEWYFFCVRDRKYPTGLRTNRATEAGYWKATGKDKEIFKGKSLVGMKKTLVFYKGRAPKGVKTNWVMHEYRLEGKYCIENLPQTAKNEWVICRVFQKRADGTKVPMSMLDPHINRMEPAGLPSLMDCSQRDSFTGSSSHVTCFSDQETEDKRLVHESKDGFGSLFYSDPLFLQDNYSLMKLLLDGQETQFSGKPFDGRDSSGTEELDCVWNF
The conditions noted are these: protein: recombinant; tags: GST; chain copies: 2; dsDNA, one strand shown. The procedure, abridged:
as §1

For the next assay, the target named is T6, GST-NAP(1-166) (Arabidopsis thaliana, UniProt O49255 1-166).
T6 sequence: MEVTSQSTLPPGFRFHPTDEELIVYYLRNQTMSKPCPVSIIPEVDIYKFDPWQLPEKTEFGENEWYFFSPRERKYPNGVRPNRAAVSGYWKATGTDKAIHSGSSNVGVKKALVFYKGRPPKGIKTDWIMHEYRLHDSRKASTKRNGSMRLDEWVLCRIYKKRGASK
Particulars: protein: recombinant; tags: GST; chain copies: 2; dsDNA, one strand shown. The method, boiled down:
as §1

Another assay deals with T7, GST-NST2(1-184) (Arabidopsis thaliana, UniProt Q9M274 1-184).
T7 sequence: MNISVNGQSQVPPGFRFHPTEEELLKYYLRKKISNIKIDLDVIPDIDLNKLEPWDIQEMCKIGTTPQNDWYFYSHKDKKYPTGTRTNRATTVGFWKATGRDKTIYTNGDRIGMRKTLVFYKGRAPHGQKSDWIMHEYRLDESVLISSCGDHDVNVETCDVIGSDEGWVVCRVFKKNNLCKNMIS
The conditions noted are these: protein: recombinant; tags: GST; chain copies: 2; dsDNA, one strand shown. The procedure, abridged: as §1

The target of a further assay is T8, GST-SND1(1-203) (Arabidopsis thaliana, UniProt Q9LPI7 1-203).
T8 sequence: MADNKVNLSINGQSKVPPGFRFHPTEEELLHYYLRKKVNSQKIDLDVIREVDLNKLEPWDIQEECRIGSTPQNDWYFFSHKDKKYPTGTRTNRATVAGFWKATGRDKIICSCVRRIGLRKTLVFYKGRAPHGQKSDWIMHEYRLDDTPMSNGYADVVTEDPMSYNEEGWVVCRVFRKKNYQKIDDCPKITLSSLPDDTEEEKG
The conditions noted are these: protein: recombinant; tags: GST; chain copies: 2; dsDNA, one strand shown. The method, boiled down: as §1

Another assay addresses T9, GST-VND3 NAC domain (Arabidopsis thaliana, UniProt Q9FH59 12-162).
T9 sequence: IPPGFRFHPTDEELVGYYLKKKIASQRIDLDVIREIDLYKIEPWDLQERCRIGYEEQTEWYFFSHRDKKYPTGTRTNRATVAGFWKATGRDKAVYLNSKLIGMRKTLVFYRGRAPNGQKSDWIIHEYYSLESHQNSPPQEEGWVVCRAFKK
The conditions noted are these: protein: recombinant; tags: GST; chain copies: 2; dsDNA, one strand shown. The method, boiled down: as §1

The target in another assay is T10, GST-VND7 NAC domain (Arabidopsis thaliana, UniProt Q9C8W9 9-158).
T10 sequence: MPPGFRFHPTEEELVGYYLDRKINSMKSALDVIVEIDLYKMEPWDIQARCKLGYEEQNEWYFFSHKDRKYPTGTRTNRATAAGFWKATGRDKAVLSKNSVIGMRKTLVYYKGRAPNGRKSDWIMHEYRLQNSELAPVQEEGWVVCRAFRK
The conditions noted are these: protein: recombinant; tags: GST; chain copies: 2; dsDNA, one strand shown. The procedure, abridged:
as §1

A further assay addresses GST-WRKY1(266-371) (Arabidopsis thaliana, UniProt Q9SI37 266-371). The conditions noted are these: protein: recombinant; tags: GST; dsDNA, one strand shown. The procedure, abridged:
as §1

The target of another assay is GST-NTL6(1-168) (Arabidopsis thaliana, UniProt Q9SCK6 1-168). The conditions noted are these: protein: recombinant; tags: GST; chain copies: 2; dsDNA, one strand shown. The procedure, abridged:
as §1

Another assay addresses T11, GST-NTL8 NAC domain (Arabidopsis thaliana, UniProt Q9XIN7 14-156).
T11 sequence: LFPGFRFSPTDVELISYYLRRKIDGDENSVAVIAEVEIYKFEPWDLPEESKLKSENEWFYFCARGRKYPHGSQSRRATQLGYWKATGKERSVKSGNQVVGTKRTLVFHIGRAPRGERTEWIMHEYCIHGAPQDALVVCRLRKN
The conditions noted are these: protein: recombinant; tags: GST; chain copies: 2; dsDNA, one strand shown. The procedure, abridged: as §1

Chain of GST-WRKY1(266-371) (Q9SI37 266-371): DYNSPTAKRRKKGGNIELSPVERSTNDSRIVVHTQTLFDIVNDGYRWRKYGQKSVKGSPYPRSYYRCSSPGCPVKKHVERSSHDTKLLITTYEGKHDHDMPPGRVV
Chain of GST-NTL6(1-168) (Q9SCK6 1-168): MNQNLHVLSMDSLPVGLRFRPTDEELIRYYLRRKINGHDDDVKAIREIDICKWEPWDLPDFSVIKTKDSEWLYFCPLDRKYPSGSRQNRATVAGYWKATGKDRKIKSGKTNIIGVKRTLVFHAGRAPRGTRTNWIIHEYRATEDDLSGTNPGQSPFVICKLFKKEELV

CACGTCAA: the binding signal with GST-ANAC092(1-176) was 0.444 E-score; with GST-ANAC019 NAC domain, 0.38 E-score; with GST-ANAC055(1-171), 0.324 E-score; in the assay with GST-ATAF1 NAC domain, 0.248 E-score; in assay [1], 0.448 E-score; with GST-NAP(1-166) it was 0.299 E-score. In addition, the binding signal was 0.252 E-score in the assay with GST-NST2(1-184); 0.313 E-score with GST-SND1(1-203); 0.332 E-score with GST-VND3 NAC domain; 0.278 E-score in the assay with GST-VND7 NAC domain; 0.403 E-score with GST-WRKY1(266-371).
Take GTTCCGTA: the binding signal in the assay with GST-ANAC092(1-176) is 0.351 E-score; with GST-ANAC019 NAC domain, 0.43 E-score; with GST-ANAC055(1-171) it was 0.448 E-score; with GST-ATAF1 NAC domain, 0.438 E-score; in assay [1] it was 0.373 E-score; with GST-NAP(1-166) it was 0.455 E-score. The binding signal was determined as 0.179 E-score in the assay with GST-NST2(1-184); 0.377 E-score with GST-SND1(1-203); 0.375 E-score with GST-VND3 NAC domain; 0.439 E-score with GST-VND7 NAC domain; 0.0936 E-score with GST-WRKY1(266-371).
Turning to CGTATACG, the binding signal with GST-ANAC092(1-176) is 0.195 E-score; with GST-ANAC019 NAC domain, 0.354 E-score; in the assay with GST-ANAC055(1-171), 0.363 E-score; in the assay with GST-ATAF1 NAC domain it was 0.407 E-score; in assay [1], 0.283 E-score; with GST-NAP(1-166), 0.397 E-score. For the same sequence, the binding signal with GST-NST2(1-184) was 0.0918 E-score; in the assay with GST-SND1(1-203), 0.0859 E-score; with GST-VND3 NAC domain, 0.321 E-score; with GST-VND7 NAC domain, 0.395 E-score; with GST-WRKY1(266-371), 0.0731 E-score.
As for TCACGTCA, the binding signal with GST-ANAC092(1-176) was determined as 0.429 E-score; in the assay with GST-ANAC019 NAC domain it was 0.38 E-score; in the assay with GST-ANAC055(1-171) it was 0.354 E-score; with GST-ATAF1 NAC domain, 0.321 E-score; in assay [1], 0.429 E-score; with GST-NAP(1-166), 0.329 E-score. The binding signal was determined as 0.188 E-score in the assay with GST-NST2(1-184); 0.343 E-score with GST-SND1(1-203); 0.322 E-score with GST-VND3 NAC domain; 0.367 E-score in the assay with GST-VND7 NAC domain; 0.292 E-score with GST-WRKY1(266-371).
As to CACGTCAG, the binding signal with GST-ANAC092(1-176) was 0.336 E-score; with GST-ANAC019 NAC domain it was 0.261 E-score; with GST-ANAC055(1-171), 0.19 E-score; with GST-ATAF1 NAC domain, 0.203 E-score; in assay [1], 0.407 E-score; with GST-NAP(1-166), 0.154 E-score. Moreover, the binding signal with GST-SND1(1-203) was 0.0864 E-score; with GST-VND3 NAC domain it was 0.127 E-score; with GST-VND7 NAC domain, 0.214 E-score; with GST-WRKY1(266-371) it was 0.081 E-score.
For ACACGTCT, the binding signal with GST-ANAC092(1-176) came out at 0.422 E-score; with GST-ANAC019 NAC domain, 0.459 E-score; with GST-ANAC055(1-171), 0.405 E-score; in the assay with GST-ATAF1 NAC domain, 0.393 E-score; in assay [1], 0.425 E-score; with GST-NAP(1-166), 0.346 E-score. Moreover, the binding signal with GST-NST2(1-184) is 0.168 E-score; in the assay with GST-SND1(1-203) it was 0.174 E-score; with GST-VND3 NAC domain, 0.396 E-score; with GST-VND7 NAC domain, 0.421 E-score; with GST-WRKY1(266-371), 0.114 E-score.
GCAAGTCA: the binding signal with GST-ANAC092(1-176) came to 0.187 E-score; in the assay with GST-NTL6(1-168), 0.0738 E-score; with GST-ATAF1 NAC domain it was 0.0771 E-score; in [1], 0.301 E-score; with GST-NST2(1-184), 0.0804 E-score; in the assay with GST-SND1(1-203) it was 0.175 E-score. For the same sequence, the binding signal in the assay with GST-VND3 NAC domain worked out at 0.115 E-score; with GST-VND7 NAC domain it was 0.12 E-score; with GST-WRKY1(266-371) it was 0.423 E-score.
For the sequence AAGTAATA, the binding signal in the assay with GST-ANAC092(1-176) turned out to be 0.31 E-score; with GST-NTL6(1-168), 0.428 E-score; with GST-ANAC055(1-171) it was 0.215 E-score; in the assay with GST-ATAF1 NAC domain it was 0.207 E-score; in assay [1], 0.327 E-score; in the assay with GST-NAP(1-166), 0.14 E-score. The binding signal is 0.274 E-score with GST-NST2(1-184); 0.211 E-score with GST-NTL8 NAC domain; 0.294 E-score with GST-SND1(1-203); 0.216 E-score in the assay with GST-VND3 NAC domain; 0.136 E-score with GST-VND7 NAC domain; 0.074 E-score in the assay with GST-WRKY1(266-371).

The record behind these values is article PMC4081100, “A DNA-binding-site landscape and regulatory network analysis for NAC transcription factors in Arabidopsis thaliana”.
